Results: article PMC7862700, “An all-to-all approach to the identification of sequence-specific readers for epigenetic DNA modifications on cytosine”

Legend:
Assay in all cases: DAPPL (digital affinity profiling via proximity ligation, sequencing); 10 mM Tris-HCl pH 7.5, 50 mM NaCl, 1 mM DTT, 4% glycerol, room temperature, 30 min; GST-TFs on glutathione beads, 16-mer random dsDNA library, 0.1% formaldehyde crosslink after washing; high values mean tight binding
Settings in all cases: protein: recombinant; tags: N-terminal GST; dsDNA, one strand shown
[1] = target: T1, FLI1 (Homo sapiens, UniProt Q01543 1-452)
T1 sequence: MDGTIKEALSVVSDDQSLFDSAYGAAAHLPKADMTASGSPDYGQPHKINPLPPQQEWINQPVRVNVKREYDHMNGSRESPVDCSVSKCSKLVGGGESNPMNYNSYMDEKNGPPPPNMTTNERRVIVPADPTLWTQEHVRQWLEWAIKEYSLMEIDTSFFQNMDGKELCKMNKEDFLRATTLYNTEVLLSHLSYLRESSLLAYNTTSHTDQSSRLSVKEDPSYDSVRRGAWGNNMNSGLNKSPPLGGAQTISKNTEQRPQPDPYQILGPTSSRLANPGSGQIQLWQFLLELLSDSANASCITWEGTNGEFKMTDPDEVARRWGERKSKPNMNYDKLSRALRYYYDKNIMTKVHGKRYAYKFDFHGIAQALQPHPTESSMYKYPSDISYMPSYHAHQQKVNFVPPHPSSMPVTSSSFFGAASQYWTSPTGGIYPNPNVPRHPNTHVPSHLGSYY
In short: (§1)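 Human transcription factors fused to GST were expressed in yeast, captured on glutathione beads, given DNA barcodes and pooled with a GST-only negative control. Pools were incubated with 200 nmole of a 16-mer random double-stranded DNA library in Tris/NaCl/DTT/glycerol buffer at room temperature for 30 min. They were then washed, crosslinked with 0.1% formaldehyde, proximity-ligated (BsaI/T4 ligase, 1 h, 37 °C), PCR-amplified and sequenced on an Illumina NextSeq500. Binding signal is each 6-mer's read frequency for a factor divided by its frequency for the GST control.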

[2] = target: T2, ELK1 (Homo sapiens, UniProt P19419 1-428)
T2 sequence: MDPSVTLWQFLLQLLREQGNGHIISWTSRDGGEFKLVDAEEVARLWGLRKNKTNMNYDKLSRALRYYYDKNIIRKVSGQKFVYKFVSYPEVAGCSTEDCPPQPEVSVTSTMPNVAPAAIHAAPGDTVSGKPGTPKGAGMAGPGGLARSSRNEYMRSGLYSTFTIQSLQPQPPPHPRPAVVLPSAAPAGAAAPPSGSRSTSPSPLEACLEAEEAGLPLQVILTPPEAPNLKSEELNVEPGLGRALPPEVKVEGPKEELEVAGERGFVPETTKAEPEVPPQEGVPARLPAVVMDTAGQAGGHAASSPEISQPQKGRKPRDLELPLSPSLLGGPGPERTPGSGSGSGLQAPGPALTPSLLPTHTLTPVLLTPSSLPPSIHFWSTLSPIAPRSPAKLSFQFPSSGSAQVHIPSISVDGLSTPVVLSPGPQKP
In short: as §1

[3] = target: T3, GABPA (Homo sapiens, UniProt Q06546 1-454)
T3 sequence: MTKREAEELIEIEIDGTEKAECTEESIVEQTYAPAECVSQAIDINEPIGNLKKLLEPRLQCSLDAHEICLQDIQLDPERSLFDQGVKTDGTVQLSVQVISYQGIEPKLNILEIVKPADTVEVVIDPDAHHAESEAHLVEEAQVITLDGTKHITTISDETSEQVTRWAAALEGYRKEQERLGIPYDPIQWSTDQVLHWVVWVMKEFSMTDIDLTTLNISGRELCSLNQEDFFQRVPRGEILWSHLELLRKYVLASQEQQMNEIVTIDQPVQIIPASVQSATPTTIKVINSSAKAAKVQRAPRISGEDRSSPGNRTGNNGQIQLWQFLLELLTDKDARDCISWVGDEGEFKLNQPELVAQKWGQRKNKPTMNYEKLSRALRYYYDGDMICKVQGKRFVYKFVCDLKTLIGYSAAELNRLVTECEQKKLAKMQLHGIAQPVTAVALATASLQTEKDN
In short: as §1

[4] = target: T4, ERG (Homo sapiens, UniProt P11308 1-479)
T4 sequence: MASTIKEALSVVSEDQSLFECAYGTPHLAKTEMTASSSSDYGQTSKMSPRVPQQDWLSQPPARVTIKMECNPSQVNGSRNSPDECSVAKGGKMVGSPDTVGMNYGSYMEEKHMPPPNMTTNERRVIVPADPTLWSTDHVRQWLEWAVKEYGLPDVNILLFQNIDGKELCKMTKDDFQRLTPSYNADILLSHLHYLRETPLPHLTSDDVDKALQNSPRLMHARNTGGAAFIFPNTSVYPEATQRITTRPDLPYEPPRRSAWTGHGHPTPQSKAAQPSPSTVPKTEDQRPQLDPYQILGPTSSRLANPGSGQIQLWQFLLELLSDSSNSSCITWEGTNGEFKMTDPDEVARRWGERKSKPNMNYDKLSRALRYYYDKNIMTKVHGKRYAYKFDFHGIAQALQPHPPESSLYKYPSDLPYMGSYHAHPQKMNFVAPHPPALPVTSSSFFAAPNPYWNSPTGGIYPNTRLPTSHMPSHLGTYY
In short: as §1

[5] = target: ELF1 (Homo sapiens, UniProt P32519 1-619)
Chain of ELF1 (P32519 whole entry): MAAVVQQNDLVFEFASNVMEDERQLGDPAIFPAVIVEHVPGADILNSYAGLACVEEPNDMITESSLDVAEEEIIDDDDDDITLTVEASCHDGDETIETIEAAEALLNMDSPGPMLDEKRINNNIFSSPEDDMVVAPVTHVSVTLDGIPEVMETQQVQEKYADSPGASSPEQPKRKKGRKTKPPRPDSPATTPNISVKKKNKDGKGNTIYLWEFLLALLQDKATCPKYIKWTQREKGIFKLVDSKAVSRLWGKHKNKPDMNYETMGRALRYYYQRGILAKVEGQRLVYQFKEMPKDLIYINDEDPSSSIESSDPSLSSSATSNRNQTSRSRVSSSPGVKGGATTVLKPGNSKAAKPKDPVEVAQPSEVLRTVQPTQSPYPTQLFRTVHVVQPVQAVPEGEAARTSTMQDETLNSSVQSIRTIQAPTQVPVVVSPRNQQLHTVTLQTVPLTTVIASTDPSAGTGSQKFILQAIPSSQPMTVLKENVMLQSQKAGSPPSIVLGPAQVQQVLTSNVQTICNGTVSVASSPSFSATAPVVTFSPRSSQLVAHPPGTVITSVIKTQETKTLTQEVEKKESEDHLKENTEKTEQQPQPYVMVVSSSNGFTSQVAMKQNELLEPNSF
In short: as §1

[6] = target: T5, EHF (Homo sapiens, UniProt Q9NZC4 1-300)
T5 sequence: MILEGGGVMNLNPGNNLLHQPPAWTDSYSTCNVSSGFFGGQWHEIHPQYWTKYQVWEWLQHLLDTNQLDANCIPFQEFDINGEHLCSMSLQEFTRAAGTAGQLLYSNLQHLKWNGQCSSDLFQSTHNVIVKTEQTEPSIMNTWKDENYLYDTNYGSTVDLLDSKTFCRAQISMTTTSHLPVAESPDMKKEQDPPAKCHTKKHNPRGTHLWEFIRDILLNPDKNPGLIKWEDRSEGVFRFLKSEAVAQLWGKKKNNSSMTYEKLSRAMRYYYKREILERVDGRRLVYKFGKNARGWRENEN
In short: as §1

[7] = target: SPI1 (Homo sapiens, UniProt P17947 1-270)
In short: as §1

[8] = target: SPIB (Homo sapiens, UniProt Q01892 1-262)
Chain of SPIB (Q01892 whole entry): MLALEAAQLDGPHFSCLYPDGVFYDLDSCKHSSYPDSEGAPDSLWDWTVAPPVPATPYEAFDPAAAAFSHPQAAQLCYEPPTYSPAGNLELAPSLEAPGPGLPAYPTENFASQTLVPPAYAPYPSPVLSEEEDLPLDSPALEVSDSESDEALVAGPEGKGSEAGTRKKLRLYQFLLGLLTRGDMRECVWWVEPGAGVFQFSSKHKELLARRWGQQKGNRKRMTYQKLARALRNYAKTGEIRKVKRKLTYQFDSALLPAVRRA
In short: as §1

[9] = target: T6, ELK3 (Homo sapiens, UniProt P41970 1-407)
T6 sequence: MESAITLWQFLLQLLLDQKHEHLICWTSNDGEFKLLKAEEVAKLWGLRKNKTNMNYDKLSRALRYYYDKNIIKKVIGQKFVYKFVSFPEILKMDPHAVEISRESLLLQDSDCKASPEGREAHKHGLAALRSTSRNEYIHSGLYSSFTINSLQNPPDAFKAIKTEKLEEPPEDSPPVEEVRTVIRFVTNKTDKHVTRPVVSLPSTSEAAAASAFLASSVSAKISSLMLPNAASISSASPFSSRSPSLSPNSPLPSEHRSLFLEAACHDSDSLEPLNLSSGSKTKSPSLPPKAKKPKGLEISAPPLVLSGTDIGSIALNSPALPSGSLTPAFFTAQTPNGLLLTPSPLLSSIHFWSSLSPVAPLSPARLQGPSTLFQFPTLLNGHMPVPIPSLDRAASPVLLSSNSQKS
In short: as §1

[10] = target: T7, FEV (Homo sapiens, UniProt Q99581 1-238)
T7 sequence: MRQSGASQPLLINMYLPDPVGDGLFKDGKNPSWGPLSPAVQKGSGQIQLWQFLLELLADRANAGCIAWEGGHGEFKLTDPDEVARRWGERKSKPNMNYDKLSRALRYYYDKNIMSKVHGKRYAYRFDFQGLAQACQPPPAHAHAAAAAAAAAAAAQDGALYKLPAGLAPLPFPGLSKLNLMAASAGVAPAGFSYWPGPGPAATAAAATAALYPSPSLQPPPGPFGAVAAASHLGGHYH
In short: as §1

[11] = target: ETV5 (Homo sapiens, UniProt P41161 1-510)
Chain of ETV5 (P41161 whole entry): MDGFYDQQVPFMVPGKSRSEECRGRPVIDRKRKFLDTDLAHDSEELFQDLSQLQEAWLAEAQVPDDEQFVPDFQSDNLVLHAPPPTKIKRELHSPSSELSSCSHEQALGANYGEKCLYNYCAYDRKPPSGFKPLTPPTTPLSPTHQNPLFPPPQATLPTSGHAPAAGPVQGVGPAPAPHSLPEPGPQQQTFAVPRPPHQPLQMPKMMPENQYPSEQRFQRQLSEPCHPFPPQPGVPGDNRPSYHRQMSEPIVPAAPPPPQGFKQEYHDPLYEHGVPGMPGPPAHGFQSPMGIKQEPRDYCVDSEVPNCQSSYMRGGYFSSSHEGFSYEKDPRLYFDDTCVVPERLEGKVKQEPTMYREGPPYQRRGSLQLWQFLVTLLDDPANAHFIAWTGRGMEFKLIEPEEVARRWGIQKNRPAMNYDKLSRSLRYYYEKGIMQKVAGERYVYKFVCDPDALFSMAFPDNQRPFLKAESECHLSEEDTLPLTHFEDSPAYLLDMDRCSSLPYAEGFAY
In short: as §1

[12] = target: T8, SPIC (Homo sapiens, UniProt Q8N5J4 1-248)
T8 sequence: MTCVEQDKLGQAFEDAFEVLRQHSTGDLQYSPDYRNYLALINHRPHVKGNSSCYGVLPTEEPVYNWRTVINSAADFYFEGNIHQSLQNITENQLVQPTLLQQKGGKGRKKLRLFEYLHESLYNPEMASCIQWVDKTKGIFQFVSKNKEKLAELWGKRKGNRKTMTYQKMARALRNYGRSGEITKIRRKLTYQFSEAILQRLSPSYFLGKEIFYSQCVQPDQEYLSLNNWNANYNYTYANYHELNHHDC
In short: as §1

[13] = target: ELF4 (Homo sapiens, UniProt Q99607 1-663)
Chain of ELF4 (Q99607 whole entry): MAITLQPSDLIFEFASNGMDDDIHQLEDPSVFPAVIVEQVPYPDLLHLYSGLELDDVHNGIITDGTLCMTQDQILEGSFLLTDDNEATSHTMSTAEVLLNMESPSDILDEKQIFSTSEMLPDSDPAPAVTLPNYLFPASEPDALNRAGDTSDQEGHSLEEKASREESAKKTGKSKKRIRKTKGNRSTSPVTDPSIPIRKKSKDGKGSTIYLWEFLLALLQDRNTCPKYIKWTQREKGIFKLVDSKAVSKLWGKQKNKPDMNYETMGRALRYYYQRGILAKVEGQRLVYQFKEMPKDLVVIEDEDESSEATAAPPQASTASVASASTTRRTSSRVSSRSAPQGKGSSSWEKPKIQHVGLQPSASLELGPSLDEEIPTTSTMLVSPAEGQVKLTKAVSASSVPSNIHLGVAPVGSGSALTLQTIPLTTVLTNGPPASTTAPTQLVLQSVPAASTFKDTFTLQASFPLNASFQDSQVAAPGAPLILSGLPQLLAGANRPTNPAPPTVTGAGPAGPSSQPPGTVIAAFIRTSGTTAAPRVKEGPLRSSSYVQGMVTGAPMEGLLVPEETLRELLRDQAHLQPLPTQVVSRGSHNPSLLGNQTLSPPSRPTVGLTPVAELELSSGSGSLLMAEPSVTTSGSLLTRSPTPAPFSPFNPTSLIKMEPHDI
In short: as §1

[14] = target: T9, ELK4 (Homo sapiens, UniProt P28324-2 1-405)
T9 sequence: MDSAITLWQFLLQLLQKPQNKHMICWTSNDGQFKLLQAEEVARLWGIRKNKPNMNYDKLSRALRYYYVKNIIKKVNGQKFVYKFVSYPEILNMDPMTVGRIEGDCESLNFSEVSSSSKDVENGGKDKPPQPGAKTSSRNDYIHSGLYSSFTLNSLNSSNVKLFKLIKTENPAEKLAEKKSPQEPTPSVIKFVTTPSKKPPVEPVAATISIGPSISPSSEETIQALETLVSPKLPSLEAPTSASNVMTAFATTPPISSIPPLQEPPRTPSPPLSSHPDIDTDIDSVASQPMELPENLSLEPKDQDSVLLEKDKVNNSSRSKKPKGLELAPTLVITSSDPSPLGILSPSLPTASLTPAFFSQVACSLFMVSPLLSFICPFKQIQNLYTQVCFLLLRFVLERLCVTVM
In short: as §1

[15] = target: T10, ETV2 (Homo sapiens, UniProt O00321 1-342)
T10 sequence: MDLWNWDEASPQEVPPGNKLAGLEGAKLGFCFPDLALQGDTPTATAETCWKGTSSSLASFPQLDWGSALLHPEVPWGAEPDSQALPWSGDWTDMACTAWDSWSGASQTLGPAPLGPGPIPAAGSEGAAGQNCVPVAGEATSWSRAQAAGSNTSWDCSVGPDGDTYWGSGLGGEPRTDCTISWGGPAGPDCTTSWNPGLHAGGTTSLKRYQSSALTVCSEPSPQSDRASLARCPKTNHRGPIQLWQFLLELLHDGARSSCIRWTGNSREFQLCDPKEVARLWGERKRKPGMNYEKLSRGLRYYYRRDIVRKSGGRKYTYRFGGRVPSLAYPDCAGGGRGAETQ
In short: as §1

[16] = target: T11, ELF3 (Homo sapiens, UniProt P78545 1-371)
T11 sequence: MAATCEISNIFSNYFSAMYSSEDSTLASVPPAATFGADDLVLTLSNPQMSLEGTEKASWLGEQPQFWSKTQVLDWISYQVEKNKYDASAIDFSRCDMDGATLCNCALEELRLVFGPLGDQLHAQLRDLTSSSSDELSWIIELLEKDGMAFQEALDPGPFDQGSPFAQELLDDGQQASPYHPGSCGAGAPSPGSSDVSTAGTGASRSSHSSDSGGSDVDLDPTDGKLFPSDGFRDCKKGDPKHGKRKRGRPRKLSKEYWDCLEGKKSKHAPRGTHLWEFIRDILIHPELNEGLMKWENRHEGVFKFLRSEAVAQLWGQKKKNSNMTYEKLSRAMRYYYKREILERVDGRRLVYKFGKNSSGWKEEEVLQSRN
In short: as §1

[17] = target: ETV1 (Homo sapiens, UniProt P50549 1-477)
Chain of ETV1 (P50549 whole entry): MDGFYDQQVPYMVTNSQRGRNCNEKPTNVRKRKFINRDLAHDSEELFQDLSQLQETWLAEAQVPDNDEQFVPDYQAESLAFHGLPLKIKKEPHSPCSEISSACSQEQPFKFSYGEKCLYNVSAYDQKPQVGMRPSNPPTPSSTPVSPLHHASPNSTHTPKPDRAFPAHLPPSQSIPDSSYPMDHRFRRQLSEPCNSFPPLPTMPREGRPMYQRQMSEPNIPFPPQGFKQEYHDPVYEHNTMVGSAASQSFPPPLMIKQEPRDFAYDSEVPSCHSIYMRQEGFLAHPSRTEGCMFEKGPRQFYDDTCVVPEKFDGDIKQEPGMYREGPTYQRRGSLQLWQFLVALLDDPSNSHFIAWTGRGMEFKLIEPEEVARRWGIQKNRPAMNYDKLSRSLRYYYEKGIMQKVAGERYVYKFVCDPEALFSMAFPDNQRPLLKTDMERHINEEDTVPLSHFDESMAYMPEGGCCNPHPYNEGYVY
In short: as §1

Sequence | binding signal [1] | binding signal [2] | binding signal [3] | binding signal [4] | binding signal [5] | binding signal [6] | binding signal [7] | binding signal [8] | binding signal [9] | binding signal [10] | binding signal [11] | binding signal [12] | binding signal [13] | binding signal [14] | binding signal [15] | binding signal [16] | binding signal [17]
CCGTCA | 1.24 fold enrichment (6-mer frequency, TF over GST control) | 1.3 fold enrichment (6-mer frequency, TF over GST control) | 1.19 fold enrichment (6-mer frequency, TF over GST control) | 1.31 fold enrichment (6-mer frequency, TF over GST control) | 1.28 fold enrichment (6-mer frequency, TF over GST control) | 1.16 fold enrichment (6-mer frequency, TF over GST control) | 1.18 fold enrichment (6-mer frequency, TF over GST control) | 1.2 fold enrichment (6-mer frequency, TF over GST control) | 1.15 fold enrichment (6-mer frequency, TF over GST control) | 1.19 fold enrichment (6-mer frequency, TF over GST control) | 1.23 fold enrichment (6-mer frequency, TF over GST control) | 1.13 fold enrichment (6-mer frequency, TF over GST control) | 1.26 fold enrichment (6-mer frequency, TF over GST control) | 1.31 fold enrichment (6-mer frequency, TF over GST control) | 1.24 fold enrichment (6-mer frequency, TF over GST control) | 1.35 fold enrichment (6-mer frequency, TF over GST control) | 1.22 fold enrichment (6-mer frequency, TF over GST control)
TACCGG | 1.52 fold enrichment (6-mer frequency, TF over GST control) | 1.55 fold enrichment (6-mer frequency, TF over GST control) | 1.52 fold enrichment (6-mer frequency, TF over GST control) | 1.77 fold enrichment (6-mer frequency, TF over GST control) | 1.53 fold enrichment (6-mer frequency, TF over GST control) | 1.67 fold enrichment (6-mer frequency, TF over GST control) | 1.43 fold enrichment (6-mer frequency, TF over GST control) | 1.61 fold enrichment (6-mer frequency, TF over GST control) | 1.56 fold enrichment (6-mer frequency, TF over GST control) | 2.1 fold enrichment (6-mer frequency, TF over GST control) | 1.68 fold enrichment (6-mer frequency, TF over GST control) | 1.43 fold enrichment (6-mer frequency, TF over GST control) | 1.51 fold enrichment (6-mer frequency, TF over GST control) | 1.4 fold enrichment (6-mer frequency, TF over GST control) | 1.5 fold enrichment (6-mer frequency, TF over GST control) | 1.78 fold enrichment (6-mer frequency, TF over GST control) | 1.73 fold enrichment (6-mer frequency, TF over GST control)
